Laboratory results as given in PubChem BioAssay AID1259313 (Sanford-Burnham Center for Chemical Genomics, 2017).
About 8,500 (2.5%) of roughly 340,000 compounds were called active. What follows is part of a selection rich in actives, with near analogues and random picks from the rest. Unmarked numbers belong to inactive results.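 How the source made its calls: active means melting temperature shift of at least 10% of the positive control shift, at one fixed dose; inactive means the rest.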

System: Glutamate receptor ionotropic, NMDA 3A (GRIN3A) ligand-binding domain
Assay: binders of NR3A ligand-binding domain, primary screen, biophysical, differential scanning fluorimetry, uHTS (AID 1259313)
Conditions: NR3A LBD differential scanning fluorimetry, at 25 µM, hits give high values, 0% = protein alone, 100% = glycine-bound protein

| Structure (SMILES) | Tm shift relative to glycine control |
| --- | --- |
| Cc1onc(-c2c(F)cccc2Cl)c1C(=O)Nc1cccc(S(=O)(=O)N2CCCCC2)c1 | -2.74% |
| CN(C)CCCNC(=S)NCc1ccc(Cl)cc1 | 2.67% |
| COc1ccccc1S(=O)(=O)c1c(C)cc(C)[nH]c1=O | -0.69% |
| N#Cc1ccc(C2N=C(c3ccccc3)NO2)cc1 (stereo not given) | 0.19% |
| C=CCNC(=S)N1CCc2[nH]c3ccccc3c2C1 | -15.2% |
| COc1ccc2c(C)cc3nnnn3c2c1 | 1.26% |
| CSc1ncccc1C(=O)Nc1nc2ccc(F)cc2s1 | 11.6% (active) |
| Cc1cccc(OCCC(=O)OCc2csc(CC(=O)Nc3ccccc3C)n2)c1 | -1.22% |
| Cc1ccc(C)c(NC(=S)NNC(=O)c2csc(C)c2)c1 | 1.94% |
| CCOC(=O)c1c(-c2ccccc2)oc2ccc(OCC(=O)NN)cc12 | 0.51% |
| Cc1cc(Cl)c2oc(C(=O)NC(C)c3ccncn3)c(C)c2c1 (stereo not given) | -2.04% |
| COc1ccc(C(=O)Oc2cc(/C=N/NS(=O)(=O)c3ccc(C)cc3)ccc2OC)cc1 | 14.3% (active) |
| CCOc1ccccc1N1CCN(C(=O)COc2ccc3c(C)cc(=O)oc3c2)CC1 | -4.48% |
| Cc1ccc(O)c(/C=N/NC(=O)COc2ccc3c(C)cc(=O)oc3c2)c1 | 16.8% (active) |
| COc1ccccc1CC(=O)Nc1ccc([N+](=O)[O-])cc1OC | 10.2% (active) |
| CCN(CC)CC(=O)c1c[nH]c2ccc(OC)cc12 | -2.92% |
| O=C(Cn1c(NCCO)nc2ccccc21)c1ccc(Cl)cc1Cl | -1.09% |
| COCC(=O)Nc1nnc(COc2ccccc2)s1 | 2.29% |
| NS(=O)(=O)c1ccc(NC(=S)NC(=O)c2cccc(Br)c2)cc1 | -9.81% |
| CC(C)c1c(C(=O)N/N=C/c2ccccc2C(=O)O)nnn1-c1nonc1N | -7.76% |
| CCCCn1c(N)c(N(CC)C(=O)c2ccccc2C(F)(F)F)c(=O)[nH]c1=O | -1.66% |
| COc1ccc(Br)cc1CN(C)CC(=O)Nc1cc(Cl)cc(Cl)c1 | -14.8% |
| CN1CCC(=NNC(=O)c2ccc(N(Cc3ccc(Cl)cc3)S(C)(=O)=O)cc2)CC1 | -7.94% |

| Structure (SMILES) | Tm shift relative to glycine control |
| --- | --- |
| C=CCNC(=O)c1ccccc1NC(=O)c1ccc(Cl)c(S(=O)(=O)Nc2cccc(C)c2C)c1 | 16% (active) |
| Cc1cccc(C(=O)Nc2ccc3c(c2)C(=O)N(CC(C)C)C3=O)c1 | 0.17% |
| CC(C)CNC(=O)COC(=O)c1ccccc1OCC(=O)Nc1ccc(Br)cc1 | 0.17% |
| O=C(Nc1sc2c(c1C(=O)O)CCC2)c1ccccc1F | 1.58% |
| CCN(Cc1ccncc1)C(=O)c1cccc(S(=O)(=O)N2CCOCC2)c1 | 0.46% |
| S=C(Nc1cccc(Cl)c1)Nc1ccc2cn[nH]c2c1 | 13% (active) |
| Clc1cccc(N=C2NN=C(c3ccc4c(c3)OCCO4)CS2)c1 | 12.7% (active) |
| COC(=O)c1ccc(NC(=O)C(C)N2C(=O)c3ccccc3C2=O)cc1 (stereo not given) | -0.85% |
| Cc1ccc(C(C(=O)NC2CCCCC2)N(C(=O)c2csnn2)C2CC2)o1 (stereo not given) | -0.78% |
| Cc1ccc(NC(=O)CN2CCC3(O)CCCCC3C2c2ccc3c(c2)OCO3)c(C)c1 (stereo not given) | 1.39% |
| C[C@@H]1ON(C)[C@H]2C[C@H]3c4cc(N5CCN(C)CC5)ccc4CCN3C(=O)[C@@H]12 | 2.38% |
| Cc1ccc(NC(=O)CSc2nn3c(=O)c(C)nnc3s2)cc1Cl | -1.28% |
| CN(C)CCCn1c(=O)n(Cc2ccccc2)c(=O)c2c3c(sc21)CCCCC3 | -3.1% |
| C[C@@H](NC(=O)OC(C)(C)C)c1nnc(S(=O)(=O)Cc2ccccc2)o1 | 0% |
| COc1ccc2nc(Nc3nc(-c4cc5ccccc5oc4=O)cs3)sc2c1 | 24.7% (active) |
| COc1ccc(C2c3[nH]c4ccccc4c3C[C@H]3C(=O)N(CC(C)C)CC(=O)N23)c(OC)c1 (stereo not given in full) | -1.75% |
| CC1Cc2ccccc2N1CC(=O)Nc1ccc(S(N)(=O)=O)cc1 (stereo not given) | 6.2% |
| Cc1cc(C(=O)COc2ccc(Br)cc2F)c(C)n1C1CC1 | 1.06% |
| Oc1ccc(/C=N/Nc2ccc(C(F)(F)F)cn2)cc1O | 21.1% (active) |
| CSc1ncccc1C(=O)Nc1cccc(S(=O)(=O)N2CCOCC2)c1 | 2.41% |
| CCOc1cc(/C=C(\C#N)c2nc(-c3cccs3)c(NC(C)=O)s2)ccc1O | 10.9% (active) |
| COCc1c(C(=O)N/N=C/C2CC=CCC2)nnn1-c1nonc1N (stereo not given) | -1.57% |
| CCn1c(=S)[nH]c2cc(S(=O)(=O)N3CCOCC3)ccc21 | 2.56% |

| Structure (SMILES) | Tm shift relative to glycine control |
| --- | --- |
| CC(C(=O)NC1CCS(=O)(=O)C1)N1C(=O)/C(=C/c2ccc(Cl)cc2)SC1=S (stereo not given) | -5.79% |
| Cc1ccc(-c2c3c(=O)n(C)c(=O)n(C)c3cn2-n2cnnc2)cc1 | -0.82% |
| COc1ccc2c(c1)OC(O)(C(F)(F)C(F)F)CC2=O (stereo not given) | -0.91% |
| CCc1ccc(NC(=O)Cn2nc(C)c([N+](=O)[O-])c2C)cc1 | -12.5% |
| CC1(C)C=Cc2c(ccc3c2OC[C@@H](c2ccc(O)cc2O)C3)O1 | 8.09% |
| O=C(NCCOc1ccccc1Cl)C(=O)Nc1ccccc1 | -4.63% |
| COc1cc(/C(=C/c2ccccc2)c2ccccc2)c2c(c1)oc1ccccc12 | 3.2% |
| CCCC(C(=O)n1nc(C)cc1C)C(NS(=O)(=O)c1ccc(C)cc1)c1ccccc1 (stereo not given) | -0.23% |
| O=C(Nc1ccccc1C(F)(F)F)c1cc(-c2ccc(O)cc2)on1 | 12.7% (active) |
| Cc1ccc(C(=O)OCC(=O)NC(=O)Cc2ccccc2)c(O)c1 | 0.78% |
| CN(CC(=O)Nc1ccccc1[N+](=O)[O-])Cc1ccc(Br)cc1 | -2.8% |
| COc1ccc(CCNC(=O)CCc2ccccc2O)cc1OC | 19.5% (active) |
| CCC(=O)N1CCc2cc(Br)c(S(=O)(=O)NCCN3CCCCC3CC)cc21 (stereo not given) | 12.6% (active) |
| Cc1cc(NC(C)C)n2c(nc3ccccc32)c1C#N | 0.92% |
| O=C(N[C@@H](Cc1c[nH]c2ccccc12)C(=O)O)OCC1c2ccccc2-c2ccccc21 | 19.5% (active) |
| COc1ccc(S(=O)(=O)N2CCOCC2)cc1NC(=O)c1ccc(OCC(C)C)c(OC)c1 | 3.09% |
| Cc1cccc(NC(=O)C(C)SCc2ccccc2)c1 (stereo not given) | 1.98% |
| CCc1ccc(-c2cc(C)no2)cc1S(=O)(=O)NCCc1ccc(S(N)(=O)=O)cc1 | -4.05% |
| O=C(Nc1ccc(S(=O)(=O)Nc2nccs2)cc1)c1cccc(S(=O)(=O)N2CCOCC2)c1 | -7.34% |
| COc1cccc(Cn2cc(/C=N/NC(=O)c3cc(O)cc(O)c3)c3ccccc32)c1 | 15.4% (active) |
| CN1CCN(c2ccccc2NC(=O)COc2ccc(C3CCCCC3)cc2)CC1 | 2.39% |
| O=[N+]([O-])c1ccc(COc2ccccc2CN2CCOCC2)cc1 | -1.9% |
| OCCNc1nc2ccccc2n1-c1ncnc2sc3c(c12)CCC3 | 19.1% (active) |

| Structure (SMILES) | Tm shift relative to glycine control |
| --- | --- |
| NC(=O)COc1ccc(C23CC4CC(CC(C4)C2)C3)cc1 | 1.05% |
| Cc1cc2[nH]ncc2cc1NC(=S)NC(=O)c1ccccc1 | -2.48% |
| O=C(Nc1ccc(-c2csc(Nc3cccc(C(F)(F)F)c3)n2)cc1)c1cccc(C(F)(F)F)c1 | 25.4% (active) |
| COc1ccc(S(=O)(=O)N2CCN(c3ncnc4c(-c5ccccc5)nsc34)CC2)cc1 | -1.19% |
| C#CCNC(=O)C1=C[C@@H](c2ccccc2)[C@H](CCCO)[C@@H](OCC)O1 | -1.23% |
| O=C(Nc1cccc(Cl)c1)c1cc([N+](=O)[O-])ccc1N1CCN(CCO)CC1 | 3.77% |
| CCC(C(=O)OCC(=O)Nc1ccccc1-c1ccccc1)c1ccccc1 (stereo not given) | -2.7% |
| CCOC(=O)NC(=O)CSc1nnc(SCCC(=O)O)s1 | -2.83% |
| COC(=O)C1=C(C)NC2=C(C(=O)c3ccccc32)C1c1ccc(-c2ccc(C(=O)O)cc2)o1 (stereo not given) | 30% (active) |
| NC(=O)C1CCN(CC(O)CSc2ccc(F)cc2)CC1 (stereo not given) | -0.69% |
| O=C(NC(Cc1c[nH]c2ccccc12)C(=O)O)/C(=C/c1ccco1)NC(=O)c1ccccc1 (stereo not given) | 5.13% |
| COc1cc(S(=O)(=O)N2CCN(C(=O)C3CC3)CC2)ccc1NC(C)=O | 1.2% |
| COc1cc(Cl)c(C)cc1NC(=O)[C@@H]1CCCN1C(=O)c1cccs1 | -1.61% |
| Cc1noc(C)c1S(=O)(=O)N(CC(=O)Nc1ccc2c(c1)OCCO2)c1ccc(C(C)C)cc1 | 1.36% |
| Cn1ccc(=NC=C(C#N)C#N)c2ccccc21 | -0.6% |
| N#Cc1ccccc1NC(=O)c1ccc2c(c1)OCO2 | -0.66% |
| CNC(=S)N/N=C/c1ccc(N2CCOCC2)s1 | -0.99% |
| Nc1cccc(S(=O)(=O)Nc2ccc(SC(F)F)cc2)c1 | -8.52% |
| CCNc1nc(N)nc(-c2cc(Cl)ccc2OC)n1 | 1.29% |
| C#CCOCCOCCOCCNc1nc(N2CCN(C(=O)Cn3cc(CCCCN)nn3)CC2)nc(N2CCN(C(=O)[C@H](CCCCN)n3cc(CCC(=O)O)nn3)CC2)n1 | 1.78% |
| O=c1[nH]c(CSc2ncc(-c3ccc(F)cc3)n2Cc2ccco2)nc2ccccc12 | -0.27% |
